From PubChem BioAssay AID1233 (SRMLSC, 2008)
Potency and affinity values are given separately.

Target: HMG-CoA reductase [Enterococcus faecalis] (UniProt Q9FD70)
Assay: inhibitors of E. faecalis class II HMGR, confirmation, biochemical, Enterococcus faecalis (AID 1233);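 note: 0% = full reaction carrier wells and 100% = background wells lacking mevalonate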
Conditions: purified E. faecalis HMGR, NADPH absorbance 340 nm kinetics; series mostly up to 100 µM; inhibition: at the top concentration;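 active = a dose-response curve fit returns a half-maximal inhibitory concentration, extrapolated values included; inactive = the fit returns no such concentration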

inhibition, inactive:
COc1cccc(CNC(=O)CCS(=O)(=O)c2cccs2)c1 0.24%
O=C(COC(=O)CCS(=O)(=O)c1ccc(Cl)cc1)NCCc1ccccc1 -1.92%
Cc1noc(C)c1CSc1nc2sc(C)c(C)c2c(=O)n1C1CCCC1 -0.73%
COCCNC(=O)C(c1ccccc1C)N(C(=O)Cn1nnc2ccccc21)c1cccnc1 (stereo not drawn) -7.56%
CCOC(=O)Cc1nn(Cc2ccccc2)c(=O)c2ccccc12 0.6%
O=S1(=O)CC=C(CSC(=S)NC2CCS(=O)(=O)C2)C1 (stereo not drawn) -6.87%
Brc1ccc(/C=N/Nc2ncnc3c2cnn3Cc2ccccc2)cc1 -21.9%
Cc1c(CN2CCc3c([nH]c4ccccc34)C2C2CCCCC2)cnn1C (stereo not drawn) -10%
COc1ccccc1NC(=S)N1CCCc2ccccc21 0.02%
Cc1ccc(Cc2cncc(O)c2)cc1S(=O)(=O)O 0.13%
COc1cc(C2NC(=O)NC(c3ccccc3)=C2C(C)=O)cc(Cl)c1OCC(=O)O (stereo not drawn) -2.8%
CCOC(=O)C1CCN(C(=O)c2c(-c3ccccc3)noc2C)CC1 -3.39%
O=C(Nc1ccc(Cl)cc1)Nc1nnc(-c2ccncc2)s1 0.95%
CCCCCOC(=O)Cn1c(N2CCOCC2)nc2c1c(=O)[nH]c(=O)n2C 0.09%
CCOc1ccc(/C=N/NC(=O)CC(=O)Nc2ccc(Cl)c(Cl)c2)cc1 -0.69%
Cc1ccc(NC(=O)NC2CCCCC2)cc1S(=O)(=O)N1CCOCC1 1.4%
CCCCCC(=O)Nc1ccc(Cc2ccncc2)cc1 0.09%
NNc1nc2c(Cl)ccc(Cl)c2s1 -11.5%
COC(=O)CNC(=O)c1cc(OC)cc(OC)c1 -3.23%
CCNC(=O)CSc1nc2cc([N+](=O)[O-])ccc2n1-c1cccc(C(F)(F)F)c1 -3.74%
COc1cccc(NC(=O)c2ccc3snnc3c2)c1 -9.19%
Cc1nn2c(C(F)(F)F)cc(-c3ccc(Cl)cc3)nc2c1C(=O)N1CCOCC1 -4.39%
COc1cccc(NC(=O)c2cc(-c3ccncc3)nc3c(C)cc(C)cc23)c1 -5.32%
CC1(C)CC(CCC(=O)Nc2ccccc2Cl)C(=O)O1 (stereo not drawn) -2.88%
CCCCNC(=O)c1ccccc1NC(=O)CCSc1ccccc1 -7.76%
COc1ccccc1-c1c(C(F)(F)F)oc2cc(OC(=O)c3cccc([N+](=O)[O-])c3C)ccc2c1=O -3.18%
COc1ccc(C(=O)NC2CCN(C(=S)NCCc3ccccc3)CC2)cc1 -7.64%
Cc1ccc(NS(=O)(=O)c2ccc(NC(=O)[C@@H]3CCCC[C@@H]3C(=O)O)cc2)c(C)c1 -4.04%
O=C(CCCN1C(=O)/C(=C\c2cccs2)SC1=S)Nc1ccccn1 -5.05%
Cn1c(=O)c(C(=O)CSc2ccccc2)c(N)n(Cc2ccccc2)c1=O -1.18%
COc1ccc(OC)c(-n2nnnc2SCC(=O)Nc2ccccc2N2CCOCC2)c1 -5.58%
O=C(Nc1ccc2c(c1)OCO2)c1noc2c1CCCCC2 -1.8%
C=CCN1CCN(C(c2cc(OC)ccc2OC)c2nnnn2CC2CCCO2)CC1 (stereo not drawn) 0.95%
COC(=O)c1ccc(NC(=O)Nc2ccccc2F)cc1 -8.11%
Cn1c(OCc2cccnc2)nc2c1c(=O)n(Cc1ccc(Br)cc1)c(=O)n2C -5.55%
Cc1ccc(Cl)cc1NC(=O)COC(=O)C12CC3CC(CC(C3)C1)C2 -5.2%
CCOC(=O)c1c(-c2ccccc2)csc1NC(=S)N(CC)CC 5.86%
COC(=O)C1=C(CSc2nc3c(cc2C#N)CN(C)CC3)OC(N)=C(C#N)C1c1ccc(F)cc1 (stereo not drawn) -8.53%
